{"source": "PubChem BioAssay AID588346", "about": "(National Center for Advancing Translational Sciences (NCATS), 2011)", "note": "Results filed as inconclusive are left out. Values without a mark were called inactive. Calls follow the shape of the dose curve; as a rule, active = well fitted curve in the direction sought with a large enough effect; inconclusive = small, poorly fitted or top-dose-only effect, or another doubt; inactive = no such curve, though single readings can be large or run the other way."}
{"test": "qHTS Assay for Inhibitors of Histone Lysine Methyltransferase G9a: Hit Confirmation in b-rIgG Counterscreen", "settings": "AlphaScreen b-rIgG bead counterscreen, signal interference; series mostly up to 55.7 µM; activity change, negative = inhibition: at the top concentration", "description": "Methylated lysines, on the N-terminal tails of histone proteins serve as epigenetic markers to recruit factors that can then modify local chromatin structure to lead to functional consequences. G9a and other members of the SUV39 family of the SET domain-containing superfamily of histone lysine methyltransferases (HMT) have been identified to specifically methylate Lys9 of histone H3 (H3K9). G9a catalyzes the mono- and di-methylation of H3K9 in mammalian euchromatic regions, where the resulting H3K9me2 is indicative of transcriptional repression. […] The inhibition of G9a will result in transcriptional activation and work synergistically with DNA methyltransferase and histone deacetylase inhibitors, to kill cancer cells. This qHTS assay for identification of G9a inhibitors is a chemiluminescence based AlphaScreen (PerkinElmer). Methylation of biotinylated-histone peptide is measured through specific antibody-based detection, in conjunction with streptavidin-coated donor and anti-IgG antibody-coated acceptor beads. The method is particularly well suited for detection of inhibitors acting by the desired histone peptide competitive mechanism and is applicable to testing other HMTs. Although AlphaScreen has significant advantages with its utility in a variety of epigenetic target assays, the primary screening data provided in this deposition should be used with caution due to the prevalence of screening artifacts. Because an AlphaScreen counterscreen is highly recommended to be run against any putative actives to eliminate non specific artifacts, this assay was used as a counterscreen. Quinn et al. A chemiluminescence-based method for identification of histone lysine methyltransferase inhibitors. Mol Biosyst 6(5): 782-8. 2010. PMID: 20567762 [2] Baell,Holloway. New substructure filters for removal of pan assay interference compounds (PAINS) from screening libraries and for their exclusion in bioassays. J Med Chem. 53(7):2719-40. 2010. PMID: 20131845 NIH Chemical Genomics Center [NCGC] NIH Molecular Libraries Probe Production Network [MLPCN] MLPCN Grant: MH084681-02 Assay Submitter (PI): Structural Genomic Consortium - Toronto, Peter Brown\nBiotinylated rabbit-IgG (b-rIgG) (Santa Cruz Biotechnology, Inc., Santa Cruz, CA) was added to 1,536-well plates in a 3 uL dispense. Compounds were added in a 23 nL pin-transfer step, and plates were incubated at room temperature for 15 min. Streptavidin-coated donor and anti-rIgG acceptor AlphaScreen beads were added (1 uL) for final concentrations of 20 ug/mL each bead and 1 nM b-rIgG, and plates read on the Envision after a 15 min incubation at room temperature in the dark.", "units": {"activity change, negative = inhibition": "%"}}
{"smiles": "O=C(NN1C(=O)c2ccccc2NC1c1ccc([N+](=O)[O-])o1)c1ccc([N+](=O)[O-])cc1", "note": "(configuration not stated)", "activity change, negative = inhibition": 3.4}
{"smiles": "CCN1CCc2nc(N)oc2CC1", "activity change, negative = inhibition": -6.81}
